“And” between values parts separate entries of the source, which are not always exact repeats. Equal entries are not always repeated. About 83,000 compounds went through this panel and 20% of them were active in at least one assay; those are over-represented in the sample as a whole.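 Each cell line was grown in a 96-well plate and treated with one concentration of compound for 48 hours. Values below 10 were considered active.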 Some compounds were tested as several samples or in several runs, with calls that do not always agree. The source made the active and inactive calls.
Legend:
Assay in all cases: NCI-60 one-dose screen, 48 h (100 = growth as untreated, 0 = no growth, -100 = all killed)
Conditions in all cases: 10 µM unless noted
T-47D breast = test system: T-47D breast
BT-549 breast = test system: BT-549 breast
MDA-MB-435 melanoma = test system: MDA-MB-435 melanoma
SW-620 colon = test system: SW-620 colon
MCF7 breast = test system: MCF7 breast
HCT-116 colon = test system: HCT-116 colon
HCC-2998 colon = test system: HCC-2998 colon
KM12 colon = test system: KM12 colon

Measured: growth

O[C@H](c1cc(C(F)(F)F)nc2c(C(F)(F)F)cccc12)[C@@H]1CCCCN1
inactive: T-47D breast 43.6% and 64% | BT-549 breast 65.1% and 74.8% | MDA-MB-435 melanoma 64.2% and 69% | SW-620 colon 71% and 74.1% | MCF7 breast 21.3% and 13.3% | HCT-116 colon 44.1% and 45.2% | HCC-2998 colon 74.5% and 54.9% | KM12 colon 50.7% and 43.8%

NS(=O)(=O)c1cc2c(cc1Cl)NC(C(Cl)Cl)NS2(=O)=O (configuration not stated)
inactive: T-47D breast 104% | BT-549 breast 70.5% and 102% | MDA-MB-435 melanoma 101% and 104% | SW-620 colon 110% | MCF7 breast 93.1% and 110% | HCT-116 colon 101% and 100% | HCC-2998 colon 111% | KM12 colon 111%

O=C(CCc1ccc(O)cc1)N/N=C/c1cc(Br)ccc1O
inactive: T-47D breast 33.3% | BT-549 breast 52.4% | MDA-MB-435 melanoma 55.8% | SW-620 colon 59.5% | MCF7 breast 38.9% | HCT-116 colon 46.7% | HCC-2998 colon 50.1% | KM12 colon 28.1%

CC1=C(/C=C/C(C)=C/C=C/C(C)=C/C=N/NC(=S)NC(=S)N/N=C/C=C(C)/C=C/C=C(C)/C=C/C2=C(C)CCCC2(C)C)C(C)(C)CCC1
active: T-47D breast -5.98% | BT-549 breast -24.7% and 5.7% | MDA-MB-435 melanoma -47.1% and -61.9% | SW-620 colon -73.9% and -83.4% | HCT-116 colon 6.1% and -84% | KM12 colon -8.44% and -50.7%
inactive: HCC-2998 colon 57.1% and 12.3%
16.8% (inactive) and 9.28% (active): MCF7 breast

OC(COc1cccc2ccccc12)CN1CCN(c2ccc(Cl)cc2)CC1 (configuration not stated)
inactive: T-47D breast 71.2% and 96.1% | BT-549 breast 85.4% and 134% | MDA-MB-435 melanoma 90.2% and 94.6% | SW-620 colon 71.7% and 98.6% | MCF7 breast 83.6% and 89.7% | HCT-116 colon 60.2% and 83.4% | HCC-2998 colon 94.2% | KM12 colon 90% and 113%

COc1ccc(S(=O)(=O)N2CCOCC2)cc1NC(=O)c1[nH]c(C)c2c1CCCCC2=O
inactive: T-47D breast 107% and 42% | BT-549 breast 116% and 102% | MDA-MB-435 melanoma 105% and 35.8% | SW-620 colon 103% and 67.5% | MCF7 breast 91.1% and 27.6% | HCT-116 colon 109% and 101% | HCC-2998 colon 102% and 69.8% | KM12 colon 110% and 65%

CCOc1ccc2c(S(=O)(=O)O)cccc2c1[N+](=O)[O-]
inactive: T-47D breast 114% and 111% | BT-549 breast 119% and 103% | MDA-MB-435 melanoma 108% and 106% | SW-620 colon 107% and 98.2% | MCF7 breast 107% and 104% | HCT-116 colon 101% | HCC-2998 colon 109% | KM12 colon 98.1% and 103%

O=C(Nc1ccc([N+](=O)[O-])cc1Cl)c1cc(Cl)ccc1O
active: T-47D breast -7.5% and 3.54% | BT-549 breast -35.7% and -74.7% | MDA-MB-435 melanoma -20% and -17.3% | SW-620 colon 0.797% and 1.64% | MCF7 breast 3.12% | HCT-116 colon -45.4% and -78.2% | HCC-2998 colon -23.1% and -28.9% | KM12 colon -58.1% and -25.8%

CCN1CCN(CCNc2nccc(-c3c(-c4cccc(O)c4)nc4sccn34)n2)S1(=O)=O
inactive: T-47D breast 76.7% and 72.5% | BT-549 breast 72% and 83.8% | MDA-MB-435 melanoma 20% and 11% | SW-620 colon 107% and 101% | MCF7 breast 86.8% and 83.6% | HCT-116 colon 53.5% and 47.7% | HCC-2998 colon 111% and 97.1% | KM12 colon 52.4% and 68.9%

Nc1nc2ncc(CNc3ccc(C(=O)N[C@@H](CCc4nn[nH]n4)C(=O)O)cc3)nc2c(=O)[nH]1
inactive: T-47D breast 103% and 95.9% | BT-549 breast 88.7% and 107% | MDA-MB-435 melanoma 101% and 110% | SW-620 colon 98.5% and 104% | MCF7 breast 94.2% and 93.7% | HCT-116 colon 94.1% and 98.9% | HCC-2998 colon 99.2% and 104% | KM12 colon 94.5% and 103%

CNC(=O)c1ccc(C)c(-n2c(C)cc(OCc3ccc(F)cc3F)c(Br)c2=O)c1
inactive: T-47D breast 40.9% and 58.7% | BT-549 breast 75.7% and 76.4% | MDA-MB-435 melanoma 85.4% and 99.4% | SW-620 colon 79.9% and 95.9% | MCF7 breast 82.8% and 90.5% | HCT-116 colon 68.1% and 78.4% | HCC-2998 colon 67.5% and 72.6% | KM12 colon 90% and 92.5%

CCOC(=O)C(CNc1ccccc1)C(=O)OCC
inactive: T-47D breast 105% | BT-549 breast 104% | MDA-MB-435 melanoma 108% | SW-620 colon 104% | MCF7 breast 99.5% | HCT-116 colon 104% | HCC-2998 colon 102% | KM12 colon 106%

Nc1ccc2ccc(N)cc2c1
active: MDA-MB-435 melanoma -33.6%
inactive: T-47D breast 87.7% | BT-549 breast 87.7% | SW-620 colon 87.5% | MCF7 breast 63.5% | HCT-116 colon 82.6% | HCC-2998 colon 100% | KM12 colon 67.1%

COc1cc2c(Nc3ccc(Cl)c(Cl)c3F)ncnc2cc1OCC1C[C@@H]2CN(C)C[C@@H]2C1 (some centres not stated)
active: T-47D breast -74.6% and -6.7% | MDA-MB-435 melanoma -95.8% and -38% | SW-620 colon -76.6% and 6.96% | HCT-116 colon -85.4% and 7.79%
-87.7% (active) and 22.2% (inactive): HCC-2998 colon
-88.5% (active) and 39.9% (inactive): KM12 colon
-87.2% (active) and 36.9% (inactive): BT-549 breast
-71.9% (active) and 13.4% (inactive): MCF7 breast

CC(C)Cc1ccc(C(C)C(=O)NCc2ccc(Cn3c(=O)sn(CCCI)c3=O)cc2)cc1 (configuration not stated)
31.7% (inactive) and -61.4% (active): MCF7 breast
89.9% (inactive) and -81.9% (active): BT-549 breast
active: T-47D breast -49.3%
99.2% (inactive) and -36.7% (active): KM12 colon
82% (inactive) and -72.9% (active): HCT-116 colon
91.5% (inactive) and -69.2% (active): HCC-2998 colon
66.5% (inactive) and -63.2% (active): SW-620 colon
93% (inactive) and -72.6% (active): MDA-MB-435 melanoma

CC(C)CNC(=O)c1ccccc1C(=O)NC1(C(=O)NCC(C)C)CCCC1
inactive: T-47D breast 106% and 95.5% | BT-549 breast 122% and 115% | MDA-MB-435 melanoma 101% and 105% | SW-620 colon 102% and 106% | MCF7 breast 103% and 106% | HCT-116 colon 106% and 104% | HCC-2998 colon 101% and 103% | KM12 colon 112% and 104%

OC(CSc1ccccc1)CN1CCN(c2cccc(Cl)c2)CC1 (configuration not stated)
inactive: T-47D breast 90.3% and 102% | BT-549 breast 97.7% | MDA-MB-435 melanoma 114% and 93.6% | SW-620 colon 105% | MCF7 breast 102% and 94% | HCT-116 colon 93.3% and 97.5% | HCC-2998 colon 106% and 95% | KM12 colon 109% and 101%

NC(=S)NS(=O)(=O)c1ccc(N)cc1
inactive: T-47D breast 108% | BT-549 breast 128% | MDA-MB-435 melanoma 104% | SW-620 colon 110% | MCF7 breast 101% | HCT-116 colon 101% | HCC-2998 colon 106% | KM12 colon 110%

CC(=O)Oc1cc(C(=O)O)cc(OC(C)=O)c1OC(C)=O
inactive: T-47D breast 101% and 98.5% | BT-549 breast 110% and 102% | MDA-MB-435 melanoma 116% and 106% | SW-620 colon 103% and 107% | MCF7 breast 102% and 93% | HCT-116 colon 100% and 90.3% | HCC-2998 colon 102% and 100% | KM12 colon 112% and 106%
